For experiment [1], the system named is Zika virus NS2B-NS3 protease (linked construct). Briefly: Primary screen NINDS Rhodamine qHTS for Zika virus inhibitors (AID 1347160). Also: nearly all actives have a fitted effect of over 55% in size. Also: potency is read from the fitted curve at half-maximal effect. Put shortly:
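Aprotinin served as in-plate control. Conditions: 25 nM linked NS2B-NS3, pH 8.0 Tris buffer, titrated compounds, 15 min preincubation and 15 min reaction with 1.5 microM Rhod110 substrate at room temperature.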
(In general: In qHTS, concentration-response curves come from the screen itself.)

A short description of experiment [2]: HPAF-II Cancer Cell Toxicity qHTS against the NCATS CANVASS Library (AID 1347346). Also: nearly all actives have a fitted effect of over 55% in size. Also: potency is read from the fitted curve at half-maximal effect. The gist of the method:
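First, HPAF-II cells are plated (1000 cells/well) and held 4 h at 37 degrees C. Next, compounds are pin-transferred as an 11-point series. After 72 h, CellTiter-Glo is added and luminescence measured.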

Experiment [3] is described as follows: OV-SAHO Cancer Cell Toxicity qHTS against the NCATS CANVASS Library (AID 1347348). Also: nearly all actives have a fitted effect of over 55% in size. Also: potency is read from the fitted curve at half-maximal effect. The gist of the method: (§1)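 Following a 4 h pre-incubation of 1000 seeded cells, compounds were pinned in an 11-pnt dilution series and left for 72 h; viability then came from CellTiter-Glo.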
Experiment [4] can be described thus: U-118MG Cancer Cell Toxicity qHTS against the NCATS CANVASS Library (AID 1347351). The gist of the method:
as §1

Experiment [5] in a line: COV-362 Cancer Cell Toxicity qHTS against the NCATS CANVASS Library (AID 1347352). Also: series mostly up to about 38 µM. The gist of the method: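 First, 1000 cells go into each well and rest for 4 hours. Next, an 11-point dilution range is pinned in. Plates then incubate 72 hours before CellTiter-Glo addition and luminescence reading.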
Experiment [6] is described as follows: HEK293 18hr Apoptosis Induction qHTS against the NCATS CANVASS Library (AID 1347357). Put shortly: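 HEK293 cells (500 per well, DMEM with 10% FBS) were treated with natural products, incubated 18 hours at 37 degrees C, then caspase-3/7 activity was read by Caspase-Glo luminescence after 15 min at room temperature.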
Experiment [7] in a line: HPAF-II 12hr Apoptosis Induction qHTS against the NCATS CANVASS Library (AID 1347358). Put shortly: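 Cells plated at 500 per well are dosed with compound and incubated 12 hours at 37 degrees C. Caspase-Glo 3/7 reagent is added and, after 15 min at room temperature, luminescence proportional to caspase activity is measured.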
The nature of experiment [8]: HEK293 24hr Apoptosis Induction qHTS against the NCATS CANVASS Library (AID 1347359). Put shortly:
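Caspase-3/7 activation measured as luminescence from the DEVD-based Caspase-Glo reagent, 15 min at room temperature, following 24-hour compound treatment of HEK293 cells.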

Experiment [9] can be described thus: HPAF-II 18hr Apoptosis Induction qHTS against the NCATS CANVASS Library (AID 1347360). The gist of the method: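 HPAF-II cells (500/well, DMEM + 10% FBS) were exposed to compounds for 18 hours at 37 degrees C. Caspase-3/7 activity was then read by Caspase-Glo 3/7 luminescence after 15 min at room temperature.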
Experiment [10] can be described thus: HEK293 12hr Apoptosis Induction qHTS against the NCATS CANVASS Library (AID 1347361). Put shortly: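 Read-out: Caspase-Glo 3/7 luminescence (DEVD substrate), 15 min RT. Preceded by 12 h compound exposure of HEK293, 500 cells/well, 11-pt qHTS titration; doxorubicin titration as control.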
Experiment [11] concerns the target Luciferin 4-monooxygenase (Photinus pyralis) (UniProt P08659). As to the kind of experiment: Firefly luciferase counterscreen qHTS: Assay Interference Panel against the NCATS CANVASS Library (AID 1347363). Also: series mostly up to about 57 µM. The gist of the method: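 Luminescence inhibition readout: compounds (11-point qHTS) sat 15 min at room temperature with substrate mix (0.013 mM luciferin and ATP), then firefly luciferase was added and signal read 5 min later.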
(In general: The purpose of a counterscreen is to sort out artefacts and off-target activity.)

Experiment [12] is described as follows: MCF7 Cancer Cell Toxicity qHTS against the NCATS CANVASS Library (AID 1347369). The gist of the method: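 MCF7, 500 cells/well; cpds 11-pt qHTS; 72 hr, 37C/5% CO2; CellTiterGlo ATP luminescence.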
Experiment [13] is described as follows: qHTS for ATAD5 Antagonist screened against the NCATS CANVASS Library (AID 1347370). Also: nearly all actives have a fitted effect of over 65% in size. Also: potency is read from the fitted curve at half-maximal effect. The gist of the method:
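Compounds (11-point) co-dosed with 10 µM 5-FUrd for 16 h at 37 °C onto HEK293T-ATAD5 luciferase reporter cells. Viability measured by CellTiter-Fluor fluorescence, then ATAD5 reporter signal by luminescence.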

Experiment [14] can be described thus: J3T Cancer Cell Toxicity qHTS against the NCATS CANVASS Library (AID 1347371). Put shortly: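 Luminescence from CellTiterGlo, reporting cellular ATP, serves as the viability measure after 72 hr compound treatment of J3T canine glioma cells seeded at 500 cells/well.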
For experiment [15], the target named is Nuclear receptor subfamily 1 group I member 3 (Homo sapiens) (UniProt Q14994). As to the kind of experiment: qHTS for Constitutive Androstane Receptor (CAR) Antagonist screened against the NCATS CANVASS Library (AID 1347372). Also: potency is read from the fitted curve at half-maximal effect. The gist of the method:
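Antagonist mode: compound added alongside 50 nM CITCO to HepG2-hCAR-CYP2B6 reporter cells, 24hr at 37C. Viability by CellTiter-Fluor fluorescence, then CAR-driven luciferase by ONE-Glo luminescence.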

A short description of experiment [16]: 10-beta competent E. coli microbial cell viability qHTS against the NCATS CANVASS Library (AID 1347376). Also: series mostly up to about 46 µM. Put shortly: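 Bacterial suspension diluted to 0.2 OD was dosed with compounds, 11-point series, then held overnight at 37C. BacTiter-Glo reagent was added, and after 20 min at room temperature ATP-dependent luminescence was measured.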
A short description of experiment [17]: qHTS for Inflammasome Signaling Inhibitors: IL-1-beta AlphaLISA screen against the NCATS CANVASS Library (AID 1347379).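 Also: human THP-1 cells primed with LPS then triggered with ATP.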 Put shortly:
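Secreted IL-1B from human THP-1 cells quantified by AlphaLISA 16 hr after compound addition (final up to 57.5 uM). A 1 hr compound pretreatment preceded inflammasome activation with 250 ng/mL LPS plus 1.25 mM ATP (final).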

A short description of experiment [18]: Inflammasome Signaling qHTS Counterscreen: IL-1-beta AlphaLISA counterscreen against the NCATS CANVASS Library (AID 1347381).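 Also: cell-free check with purified IL-1β in medium and no THP-1 cells; series mostly up to about 57 µM.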 The gist of the method:
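Purified IL-1-beta (4 pg/well) + compound, 11-pt conc. series; acceptor beads 6 ug/mL + biotin-Ab 0.6 nM final, 1 h RT; SA-donor 24 ug/ml final, 30 min dark RT; read ex 680/em 615.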

Experiment [19] can be described thus: Cytotoxicity qHTS for assessment of Hepg2 cells membrane integrity screened against the NCATS CANVASS Library (AID 1347387). Put shortly: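 Cells were seeded at 2000 per well and left overnight to attach. Compounds were pin-transferred to give 0.59 nM - 46 uM in an 11-point series and incubated 5 hr at 37C. CytoTox-ONE reagent was added and, after 10 min at room temperature, fluorescence (ex 560, em 590 nm) was read.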

Experiment [20] in a line: Vero-766 cells viability qHTS against the NCATS CANVASS Library: Counterscreen for Zika virus inhibition assay (AID 1347394). Also: series mostly up to about 46 µM; nearly all actives have a fitted effect of over 60% in size. Put shortly: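 Uninfected Vero 766 (African green monkey) cells, 1000/well, attached overnight, then exposed 72 h at 37C to compounds (11-point qHTS). Viability read by CellTiter-Glo luminescence; media-only wells served as 100% inhibition.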

Unmarked numbers belong to inactive results. Results filed as inconclusive are left out. The source made the active and inactive calls. Calls follow the shape of the dose curve; as a rule, active = well fitted curve in the direction sought with a large enough effect; inconclusive = small, poorly fitted or top-dose-only effect, or another doubt; inactive = no such curve, though single readings can be large; an effect the other way counts as inactive or inconclusive. Numbered stars: 1 amine (or outer) side, 2 acyl side, 3 side chain; on linkers, the order of the positions; unused ones are H or OH. Bridge positions count the residues as written; N and C are the ends. Square brackets hold non-standard residues; d marks the D form. Peptide text beside a SMILES is read from it. ξ: configuration not given here. Phe(3R-OH) = O=C([C@@H](N[*:1])[C@H](O[*:3])c1ccccc1)[*:2]; NMeTrp(4-OMe) = CN[C@@H](Cc1c[nH]c2cccc(OC)c12)C(=O)O; ξThr(3R)(O-yl) = C[C@@H](O[*:3])C(N[*:1])C(=O)[*:2]; NMeThr(3ξ) = CN[C@H](C(=O)O)C(C)O; NMeL = CN[C@@H](CC(C)C)C(=O)O; NMeV = CN[C@H](C(=O)O)C(C)C; ξIle = CC[C@H](C)C(N)C(=O)O; ξV = CC(C)C(N)C(=O)O

Chain of Nuclear receptor subfamily 1 group I member 3 (Homo sapiens) (Q14994 whole entry, looked up): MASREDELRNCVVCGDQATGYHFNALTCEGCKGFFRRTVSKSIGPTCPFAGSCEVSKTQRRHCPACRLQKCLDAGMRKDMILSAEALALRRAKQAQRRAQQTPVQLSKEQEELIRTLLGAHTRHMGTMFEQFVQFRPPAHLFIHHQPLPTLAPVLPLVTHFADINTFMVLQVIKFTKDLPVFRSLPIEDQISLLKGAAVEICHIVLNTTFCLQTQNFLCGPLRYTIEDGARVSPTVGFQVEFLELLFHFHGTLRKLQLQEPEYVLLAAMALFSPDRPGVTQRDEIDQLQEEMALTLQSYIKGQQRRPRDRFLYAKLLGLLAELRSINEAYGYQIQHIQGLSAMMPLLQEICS
Chain of Luciferin 4-monooxygenase (Photinus pyralis) (P08659 whole entry, looked up): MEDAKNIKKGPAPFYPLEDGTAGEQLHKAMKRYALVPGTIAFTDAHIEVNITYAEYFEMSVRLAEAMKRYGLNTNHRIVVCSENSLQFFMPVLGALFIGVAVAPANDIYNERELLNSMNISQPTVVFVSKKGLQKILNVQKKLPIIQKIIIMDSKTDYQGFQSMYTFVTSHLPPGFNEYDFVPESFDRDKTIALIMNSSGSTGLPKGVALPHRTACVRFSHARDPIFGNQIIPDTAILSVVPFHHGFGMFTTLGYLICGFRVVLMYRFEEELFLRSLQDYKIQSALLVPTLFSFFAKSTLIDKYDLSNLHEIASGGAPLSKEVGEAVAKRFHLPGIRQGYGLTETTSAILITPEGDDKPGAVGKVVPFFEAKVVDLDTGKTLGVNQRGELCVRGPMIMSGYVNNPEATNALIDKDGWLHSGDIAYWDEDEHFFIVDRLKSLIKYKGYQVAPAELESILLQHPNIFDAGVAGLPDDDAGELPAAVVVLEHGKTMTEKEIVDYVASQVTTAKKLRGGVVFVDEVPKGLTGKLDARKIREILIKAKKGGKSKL

Turning to `C[C@H]1C[C@@H]([C@@H]2CC[C@]34O[C@H](CC[C@@]35C[C@H](C)C(=O)O5)CN24)OC1=O`, the Potency result in experiment [1], in experiment [2], in experiment [3], in experiment [4], in experiment [5] and in experiment [6] was “inactive” in each case. The Potency result in [7], in experiment [8], in experiment [9], in experiment [10], in [11] and in experiment [12] was “inactive” each time. The Potency entry in experiment [13], in experiment [14], in [15], in experiment [17] and in [20] was “inactive” each time. The result in experiment [16], in [18] and in [19] was inactive.

On to `CO[C@H]1/C=C/CC[C@@H](S[C@@H]2O[C@H](CO)[C@@H](O)[C@H](O)[C@H]2O)CC(=O)O[C@@H](/C(C)=C/[C@H](C)C(=O)CCCC2CC(=O)NC(=O)C2)[C@@H](C)[C@@H]1O`, for which the Potency result in [1], in [6], in experiment [7], in experiment [8], in [9] and in [10] was “inactive” each time. In addition, the Potency entry in experiment [11] and in experiment [20] was “inactive” in each case. Also, the Potency in [2] is 8.41 µM (active); in experiment [3], 3.75 µM (active); in experiment [13] it was 4.17 µM (active); in [15], 14.8 µM (active); in [17] it was 30.6 µM (active). In addition, the molecule was classed as inactive in [16], in experiment [18] and in experiment [19].

Consider `CC[C@H](C)C(NC(=O)[C@@H](NC)C(C)C)C(=O)NC1C(=O)N(C)[C@@H](C(C)O)C(=O)N[C@@H](C(C)C)C(=O)N(C)[C@@H](CC(C)C)C(=O)NC(C(C)C)C(=O)N(C)[C@@H](C(C)C)C(=O)N(C)[C@@H](Cc2c[nH]c3cccc(OC)c23)C(=O)N[C@@H](C(C)C)C(=O)N[C@@H]([C@H](O)c2ccccc2)C(=O)N[C@@H](C(C)C)C(=O)O[C@@H]1C` (stereo partly drawn) (H-[NMeV][ξIle][ξThr(3R)(O-yl)][NMeThr(3ξ)]V[NMeL][ξV][NMeV][NMeTrp(4-OMe)]V[Phe(3R-OH)]V; ester 3-C), for which the Potency entry in experiment [1], in experiment [3], in experiment [4], in experiment [5], in [6] and in experiment [7] was “inactive” each time. For the same molecule, the Potency result in [8], in [9], in experiment [10], in experiment [11], in experiment [12] and in experiment [13] was “inactive” in each case. Moreover, the Potency result in experiment [14], in experiment [17] and in experiment [20] was “inactive” in each case. The Potency in experiment [2] is 11.9 µM (active). Moreover, the molecule was called inactive in [18] and in [19].

In the case of `COc1cc(/C=C/C(=O)O)ccc1O`, the Potency result in experiment [1], in experiment [2], in experiment [3], in experiment [4], in experiment [5] and in [6] was “inactive” in each case. In addition, the Potency result in experiment [7], in experiment [8], in [9], in experiment [10], in experiment [11] and in experiment [12] was “inactive” each time. Moreover, the Potency entry in experiment [13], in experiment [14], in experiment [15], in experiment [17] and in experiment [20] was “inactive” each time. In addition, the molecule was classed as inactive in [16], in experiment [18] and in experiment [19].

In the case of `C[C@@H]1O[C@H](c2c(O)cc(O)c3c(=O)cc(-c4ccc(O)cc4)oc23)[C@H](O)[C@H](O)[C@H]1O`, in [1], the Potency was 34.9 µM (active). The Potency result in [2], in experiment [3], in experiment [4], in experiment [5], in experiment [6] and in [7] was “inactive” in each case. In addition, the Potency entry in experiment [8], in experiment [9], in experiment [10], in experiment [11], in experiment [12] and in [13] was “inactive” in each case. For the same molecule, the Potency entry in experiment [14], in experiment [15], in [17] and in experiment [20] was “inactive” throughout. Moreover, the outcome in [16], in experiment [18] and in [19] was inactive.

Take `O=Cc1ccc2n1C[C@@]1(OC2)O[C@H](CO)[C@@H](O)[C@@H]1O`: the Potency entry in experiment [1], in [2], in experiment [3], in [4], in experiment [5] and in experiment [6] was “inactive” in each case. For the same molecule, the Potency result in experiment [7], in experiment [8], in experiment [9], in experiment [10], in experiment [11] and in experiment [12] was “inactive” each time. Moreover, the Potency result in experiment [13], in experiment [14], in experiment [15], in [17] and in experiment [20] was “inactive” throughout. For the same molecule, the molecule was called inactive in experiment [16], in experiment [18] and in [19].

The values are drawn from PubChem BioAssay (NCATS).
